FBW7 activator: activators of human E3 ligase FBW7 | 650,000 tested, 0.13% active | Q969H0 | AlphaScreen FBW7–phospho-cyclin E peptide binding, activator screen | normalized activity (activation), % at 26.1 µM | AID 1259310; in the data active = normalized activity above about 1.9%;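 note: purified mutant Fbw7 with reduced substrate affinity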
TEAD-YAP block: TEAD-YAP interaction inhibition. 640,000 tested, 1.4% active. AID 1259422. inhibition, % at 9.12 µM. HEK-TIYL cells, TEAD-Gal4/YAP UAS-luciferase luminescence; in the data active = inhibition above about 32%
MITF inh: human MITF inhibition, primary screen; O75030; AlphaScreen MITF homodimerization, bead proximity signal; inhibition, % at 2.6 µM; 650,000 tested, 0.91% active; AID 1259374; in the data active = inhibition above about 50%
GPR151 ag: human GPR151 activation; Q8TDV0; PathHunter beta-arrestin GPR151 cells, luminescence; activation, % at 11.2 µM; 650,000 tested, 1% active; AID 1508602; in the data active = activation above about 4.9%
Target sequence (Q8TDV0 whole entry, looked up): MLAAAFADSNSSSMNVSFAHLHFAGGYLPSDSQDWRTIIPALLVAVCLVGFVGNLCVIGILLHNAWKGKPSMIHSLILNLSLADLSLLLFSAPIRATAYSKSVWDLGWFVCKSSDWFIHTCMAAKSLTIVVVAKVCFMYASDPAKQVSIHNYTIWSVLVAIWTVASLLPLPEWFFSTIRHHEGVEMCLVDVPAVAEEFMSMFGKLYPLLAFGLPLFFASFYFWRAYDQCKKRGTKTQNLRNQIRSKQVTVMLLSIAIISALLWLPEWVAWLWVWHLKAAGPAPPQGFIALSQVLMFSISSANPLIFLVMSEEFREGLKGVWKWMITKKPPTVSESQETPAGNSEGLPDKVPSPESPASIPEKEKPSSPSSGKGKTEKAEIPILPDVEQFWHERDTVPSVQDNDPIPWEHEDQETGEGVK
Each line names hits and unclear results; the compound was inactive in the other large screens. Shown are actives, neighbours in structure and some others; about 3.4% of the full set was active somewhere.

CCN(CC)C(=O)C1CCCN(c2nc(Nc3ccc(NC(C)=O)cc3)nc(N(CC)CC)n2)C1 (centres undefined)	none
Cc1ccccc1Nc1nc(N2CC(C)CC(C)C2)nc2c1cnn2C (centres undefined)	none
O=C(NCCCn1ccnc1)C(=O)NCC1OCCN1S(=O)(=O)c1ccccc1 (centres undefined)	none
Cc1ccc(C)c(C(=O)COC(=O)c2cc(-c3ccc(C)c(C)c3)nc3ccccc23)c1	none
CC1=Nc2ccc(C)cc2/C1=C/c1c(N)n2c(S(C)(=O)=O)nsc2nc1=O	none
CCOC(=O)c1c(-c2ccc(C)c(C)c2)csc1NC(=O)CSc1nnc2sc3ccccc3n12	none
CC(C)n1cnc2c(Nc3ccccc3)nc(NC3CCC(O)CC3)nc21 (centres undefined)	TEAD-YAP block 68
CC(=O)NC(c1cccc([N+](=O)[O-])c1)c1ccc2cccnc2c1O (centres undefined)	TEAD-YAP block 83, MITF inh 74
COc1ccccc1-c1csc(NC(=O)c2cc([N+](=O)[O-])ccc2Cl)n1	TEAD-YAP block 34
COc1ccc(CNC(=O)C(=O)N/N=C/c2cccc(OC)c2O)cc1	MITF inh 53.4
Cc1cnc(N2CCOCC2)nc1NC1CCN(Cc2ccccc2)CC1	none
Oc1ccc(CCNc2nc(NCc3cccnc3)nc3c2ncn3-c2ccccc2)cc1	TEAD-YAP block 54
COc1cc(/C=N/Nc2nc3c(c(=O)[nH]c(=O)n3C)n2CC(C)O)ccc1O (centres undefined)	none
Cc1cc(=O)n(CC(=O)NCc2csc(-c3ccccc3)n2)cn1	none
O=C(NCc1ccc(Cl)cc1)c1nn2c(C(F)(F)F)cc(-c3ccccc3)nc2c1Br	none
Nc1c(-c2nc(-c3ccccc3)no2)nnn1CC(=O)Nc1ccc(F)cc1	none
Cc1c(C(=O)OC2CCCC2)[nH]c2c1C(=O)CC(c1ccco1)C2 (centres undefined)	TEAD-YAP block 55
CC(=O)c1ccc(NC(=O)C(C)N2Cc3ccccc3C2=O)cc1 (centres undefined)	none
CC[n+]1ccccc1/C=C/N(C(C)=O)c1ccccc1	none
CCOC(=O)c1[nH]c(/C=N/NC(=O)c2ccncc2)c(C(=O)OCC)c1C	TEAD-YAP block 60
Cc1cc(C)c2nc3c(cc2c1)CN(Cc1ccco1)C(=O)CO3	none
O=C(O)CCC(=O)NNC(=O)CNC(=O)c1ccc(Cl)cc1Cl	none
Cn1cc(-c2ccnc(NC(=O)Cc3ccc(F)cc3)c2)cn1	TEAD-YAP block 48.5
CCCCNc1ncnc2c1c(-c1ccccc1)cn2-c1ccc(OCC)cc1	none
O=C(Nc1ccccc1C(=O)NCc1ccccc1)c1ccc(CN2CCOCC2)cc1	TEAD-YAP block 52
O=C(COC(=O)CNS(=O)(=O)c1ccc(F)cc1)Nc1cccc(C(F)(F)F)c1	none
CCN(CC)c1ccc2cc(-c3nc(-c4ccccc4)cs3)c(=O)oc2c1	none
N[C@H](Cc1cccc(Cl)c1)c1nc2ccc(-c3cn[nH]c3)cc2c(=O)[nH]1	TEAD-YAP block 69.3
O=c1c(Nc2ccc(F)c(Cl)c2)c(-c2ccccc2)c1=O	none
COc1ccc(/C=C/C(=O)c2cccnc2)cc1OC	none
O=C(NCCOc1ccc(Cl)cc1)c1ccco1	FBW7 activator 2.3
Cc1ccc(Oc2ccc(N3C(=O)c4cccc([N+](=O)[O-])c4C3=O)cc2)cc1C	TEAD-YAP block 33
Cc1nc(C)n(-c2ccc(Nc3nccc(-c4cccc(-n5ccnn5)c4)n3)cc2)n1	TEAD-YAP block 44
O=C(CC1CSc2nc3c(cnn3-c3ccccc3)c(=O)n21)N1CCCCCC1 (centres undefined)	none
O=C(NCCO)c1cccc(-c2cnc3c(Nc4ccc5[nH]ccc5c4)nccn23)c1	none
Cc1cccc(OCCOC(=O)c2ccc(S(C)(=O)=O)c([N+](=O)[O-])c2)c1	TEAD-YAP block 38
CCC(CC)NC(=O)c1cccc(I)c1	TEAD-YAP block 34
CCC1=Nc2cc(C(=O)NCCOC)ccc2Sc2ccccc21	TEAD-YAP block 57
CN(C)CCN(C)c1nc([C@H](N)Cc2cccc(F)c2)nc2ccc(-c3cn[nH]c3)cc12	FBW7 activator 2.7
Cc1cc(C)nc(SCC(=O)Nc2ccnc3ccccc23)n1	TEAD-YAP block 41
Cc1sc2ncnc(NC(C)c3ccc(-n4ccnc4)cc3)c2c1C (centres undefined)	TEAD-YAP block 46.8
N#Cc1ccc(-c2cnc3ccc(NCCCO)nn23)cc1	TEAD-YAP block 50
CCOc1ccc(C(=O)N2CCCC2C(=O)O)cc1 (centres undefined)	none
O=C(Nc1cc2ccccc2oc1=O)c1ccccc1	TEAD-YAP block 54
COc1ccc(/C=N/NC(=O)CO)c(OC)c1	none
O=c1oc2ccccc2cc1C1=Nn2c(nnc2-c2ccc3c(c2)OCO3)SC1	none
CC(=O)c1cccc(S(=O)(=O)Nc2ccc(C)c(I)c2)c1	none
Cn1c(C(=O)O)c(CC(=O)NCC2COc3ccccc3O2)c2ccccc21 (centres undefined)	none
CSc1ccc(-c2ccc(-n3ccnc3)cc2)nn1	TEAD-YAP block 52.0
COC(=O)CSc1nnc(-c2cccnc2)n1C	FBW7 activator 1.9
COc1cc(Nc2nc(NCc3nc4ccccc4[nH]3)c3ncn(-c4ccccc4)c3n2)cc(OC)c1OC	TEAD-YAP block 62
O=C1CC(c2ccccc2)c2c(ccc3ccccc23)N1 (centres undefined)	none
O=Cc1cn(CCC(=O)O)nc1-c1ccc(Cl)cc1	none
CCC(Nc1ccc(Br)cc1)C(=O)N/N=C/c1ccc(O)cc1O (centres undefined)	TEAD-YAP block 76
CCCNC(=O)CCc1nc(-c2ccccc2Cl)no1	none
OC[C@@H]1CCCN1c1ccnc2c(-c3ccccc3Cl)cnn12	TEAD-YAP block 48
CCN1C(=O)S/C(=C/c2cc(C)n(-c3ccccn3)c2C)C1=O	TEAD-YAP block 69
Oc1c(C(c2cccnc2)N2CCOCC2)cc(Cl)c2cccnc12 (centres undefined)	none
Cc1cc(C(=O)COC(=O)c2ccccc2[N+](=O)[O-])c(C)n1CC(F)(F)F	TEAD-YAP block 95
COc1ccc(-c2nc3ccc(C(=O)NCCc4ccc(Cl)cc4)cc3nc2-c2ccc(OC)cc2)cc1	none
O=C(N/N=C/c1ccccc1O)c1ccccc1O	TEAD-YAP block 37
CCOc1cc(/C=N/NC(=O)C(=O)N/N=C/c2ccc(O)c(OCC)c2)ccc1O	none
COc1cccc(CN2CCN(Cc3ccccc3OC(F)F)CC2CCO)c1 (centres undefined)	none
c1ccc(CCSc2nnnn2-c2ccccc2)cc1	none
CNC(=O)c1ncccc1Nc1cc(Nc2ccc3c(c2)CC(=O)N3)ncc1C(F)(F)F	none
Cc1cccc(NC(=O)Cc2nn(C)c(=O)c3ccccc23)c1	TEAD-YAP block 45
Cc1sc2ncnc(SCc3cc([N+](=O)[O-])cc4c3OCOC4)c2c1C	none
Cn1c2ccccc2c2ccc(C=O)cc21	none

High-throughput results from PubChem BioAssay.
